Assay outcomes from PubChem.
Hits are enriched below; roughly 8.3% of the tested compounds scored in any of these assays.
Chronic BCR inh: chronic active BCR signaling inhibition. ABC-DLBCL IkBa-CBG/CBR reporter, luminescence ratio, 4 h. Potency, µM (highest dose often 46.1 µM), for the others: at the top dose activity change, negative = inhibition, hits mostly inhibitors. 340,000 compounds, 0.05% hits. AID 493014; active = well fitted inhibition curve with a large enough effect in the signal ratio, with a control signal flat, not every such curve was filed as active; inconclusive = small, poorly fitted or top-dose-only effect, or effect the other way, or a change in a side signal; the % refers to the signal ratio;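 note: potency is the fitted concentration of half-maximal effect; plate controls were basal doxycycline-induced cells for no effect and cells given 10 µM MG132 for full effect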
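Doxycycline induced both beetle luciferases in TMD8 lymphoma cells; IKK-driven degradation limits the IkappaBalpha-fused green signal, while red luminescence normalises for cell number and nonspecific effects. Compounds tested up to 46 uM, 4 hrs.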
RORg inh: blocks mouse ROR gamma transcriptional activity | P51450 | Drosophila S2 Gal4-RORgamma UAS-luciferase reporter, 20 h | Potency, µM (top dose mostly 53.6 µM), for inactives: at the highest dose activity change, negative = inhibition, usual class: inhibitors | 310,000 compounds, 5.4% hits | AID 2551; note: potency is the fitted concentration of half-maximal effect; % is set by controls: 0 for no effect and ±100 for the full control effect; nearly all actives have a fitted effect of over 60% in size
Target sequence (P51450 whole entry, looked up, the tested form may be a part): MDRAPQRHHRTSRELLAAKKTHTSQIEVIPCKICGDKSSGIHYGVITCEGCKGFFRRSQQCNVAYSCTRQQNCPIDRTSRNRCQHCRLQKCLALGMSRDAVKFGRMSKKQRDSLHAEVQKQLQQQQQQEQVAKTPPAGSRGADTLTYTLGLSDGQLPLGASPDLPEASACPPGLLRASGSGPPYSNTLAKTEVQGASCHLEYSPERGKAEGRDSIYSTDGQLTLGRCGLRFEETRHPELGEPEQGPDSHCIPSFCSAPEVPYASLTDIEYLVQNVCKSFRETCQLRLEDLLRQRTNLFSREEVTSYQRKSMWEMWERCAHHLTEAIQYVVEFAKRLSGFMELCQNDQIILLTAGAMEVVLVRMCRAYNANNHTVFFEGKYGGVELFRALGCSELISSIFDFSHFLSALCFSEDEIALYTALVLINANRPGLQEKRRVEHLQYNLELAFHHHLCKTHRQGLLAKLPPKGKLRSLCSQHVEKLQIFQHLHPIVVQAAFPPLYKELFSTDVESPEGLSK
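Drosophila S2 cells stably expressing Gal4-DBD/mouse RORγ fusion under metallothionein promoter plus UAS-luciferase; compound 1 h, then 700 uM CuSO4 induction for 20 h at ambient temperature; inhibition read as reduced luminescence.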
VP16 counter: Gal4-VP16 reporter inhibition counter-screen | 310,000 compounds, 3.5% hits | Potency, µM (top dose mostly 53.6 µM), for the others: at the top dose activity, negative = inhibition, actives largely listed as inhibitors | Drosophila S2 Gal4-VP16 UAS-luciferase, luminescence, 20 h;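 note: Gal4-VP16 expression switched on by copper sulfate through the metallothionein promoter; potency is the fitted concentration of half-maximal effect; % is set by controls: 0 for no effect and ±100 for the full control effect; nearly all actives have a fitted effect of over 50% in size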
Giardia kill: Giardia lamblia killing. 340,000 compounds, 0.15% hits. Giardia lamblia trophozoite viability. activity change, % at 7.66 µM, hits read low; in the data active = activity change below about -80%; inconclusive = between about -30% and that limit;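 note: parasites exposed to compound for two days anaerobically before the ATP read; % is set by controls: 0 for no effect and ±100 for the full control effect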
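Trophozoites 100 cells/well + cpd; 48 hrs, 37 deg C, anaerobic. ATPLite 1-Step added, 15-30 min RT, luminescence read (ATP-based viability).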
MCF10A rereplic: DNA re-replication induction in MCF 10a cells; 350,000 compounds, 2.9% hits; MCF 10A DNA re-replication, Hoechst nuclear intensity, 48 h; Potency, µM (top dose mostly 46.1 µM), inactives show top-dose activity, positive = re-replication, hits mostly activators; note: potency is the fitted concentration of half-maximal effect; % of control where 0% means no effect; nearly all actives have a fitted effect of over 50% in size
SW480 rerep: induces DNA re-replication in SW480 colon adenocarcinoma cells. SW480 DNA re-replication, Hoechst DNA content imaging, 48 h. Potency, µM (series often up to 46.1 µM), without a hit: top-dose re-replication activation, most hits filed as activators. AID 624297. 340,000 compounds, 1.8% hits; note: potency is the fitted concentration of half-maximal effect; % of control where 0% means no effect; nearly all actives have a fitted effect of over 55% in size
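Treated cells incubate 48 hr (37 C, 5% CO2), are stained 40 min with Hoechst, and nuclear fluorescence is enumerated; a rise in nuclei with high DNA signal marks re-replication.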
The depositor's hits bear a star. Unless noted, calls come from the whole dose curve; as a rule, active = well fitted curve in the direction sought with a large enough effect; inconclusive = small, poorly fitted or top-dose-only effect, or another doubt; inactive = no such curve, though single readings can be large; an effect the other way counts as inactive or inconclusive.

For COc1ccc(-c2cc(C(=O)Nc3ccc(C(N)=O)cc3)c3ccccc3n2)cc1 the results were Chronic BCR inh inconclusive, RORg inh 16%, VP16 counter 0%, Giardia kill -19, MCF10A rereplic inconclusive and SW480 rerep -2%.
`Cc1ccc(-c2cc3nc(-c4ccccc4)cc(N4CCC5(CC4)OCCO5)n3n2)cc1` gave Chronic BCR inh -4%, RORg inh inconclusive, VP16 counter 9%, Giardia kill -23, MCF10A rereplic inconclusive and SW480 rerep 18µM*.
`Cc1nc(C)c(C(=O)N/N=C/c2cc(Br)ccc2O)s1` gave Chronic BCR inh inconclusive, RORg inh 3.2µM*, VP16 counter 7.9µM*, Giardia kill 2, MCF10A rereplic inconclusive and SW480 rerep inconclusive.
Cc1cc(C)n(CCC(=O)N2CCN(S(=O)(=O)c3ccccc3)CC2)n1 was read as Chronic BCR inh -13%, RORg inh -43%, VP16 counter -5%, Giardia kill -5, MCF10A rereplic -4% and SW480 rerep -6%.
`CCN(C(=N)N=C(N)N)c1ccccc1` gave Chronic BCR inh 8%, RORg inh 25%, VP16 counter -1%, Giardia kill -15, MCF10A rereplic 10% and SW480 rerep 13%.
For CCN(CC)C1=NS(=O)(=O)c2cc([N+](=O)[O-])ccc21 the results were Chronic BCR inh 5%, RORg inh inconclusive, VP16 counter -2%, Giardia kill -5, MCF10A rereplic inconclusive and SW480 rerep 12µM*.
Screening CCCC(=O)Nc1ccc(C(=O)NNC(=O)c2cccs2)cc1 returned Chronic BCR inh -1%, RORg inh 14%, VP16 counter 6%, Giardia kill -2, MCF10A rereplic -2% and SW480 rerep -11%.
`CC(=O)c1ccc(N2CCN(C(=O)c3ccc(C(=O)c4ccccc4)cc3)CC2)cc1` gave Chronic BCR inh 0%, Giardia kill -5, MCF10A rereplic 12% and SW480 rerep 11%.
COCCCNC(=O)CSc1nc2cc(S(=O)(=O)N3CCCCC3)ccc2o1 was read as Chronic BCR inh 1%, Giardia kill -9, MCF10A rereplic -5% and SW480 rerep 3%.
Screening COc1cccc(-c2ccc(NC(=O)C3CCCN(Cc4cnn(C(C)C)c4)C3)cc2)c1 (configuration not stated) returned Chronic BCR inh inconclusive, RORg inh -32%, VP16 counter -21%, Giardia kill -8, MCF10A rereplic 18µM* and SW480 rerep inconclusive.
CN(C)c1ccc2c3c(cccc13)C(=O)N(c1ccccc1)C2=O was read as Chronic BCR inh inconclusive, RORg inh -8% and VP16 counter -3%.
`O=C(NNc1nc2c(F)cccc2s1)c1cc(=O)c2ccccc2o1` gave Chronic BCR inh inconclusive, RORg inh 10µM*, VP16 counter inconclusive, Giardia kill -26, MCF10A rereplic inconclusive and SW480 rerep 0%.
For Cc1ccc2cccc(OC(=O)/C=C\c3ccccc3)c2n1 the results were Chronic BCR inh 20%, RORg inh -2%, VP16 counter -1%, Giardia kill -5, MCF10A rereplic 24% and SW480 rerep -22%.
For Oc1cc(-c2ccc(N3CCCCC3)nc2)cc2cccnc12 the results were Chronic BCR inh inconclusive, Giardia kill -14, MCF10A rereplic inconclusive and SW480 rerep 0.82µM*.
O=C(Nc1ccccc1N1CCCC1)c1ccc(Cl)c(S(=O)(=O)N2CCOCC2)c1 was read as Chronic BCR inh inconclusive, Giardia kill 2, MCF10A rereplic inconclusive and SW480 rerep -1%.
Screening Clc1ccc(CSc2nc3ccncc3[nH]2)cc1 returned Chronic BCR inh inconclusive, RORg inh inconclusive, VP16 counter inconclusive, Giardia kill inconclusive, MCF10A rereplic -12% and SW480 rerep -23%.
`COCCNc1ncnc2ccc(-c3ccoc3)cc12` gave RORg inh 3% and VP16 counter 6%.
Screening O=[N+]([O-])c1cc(Br)c(O)c(/C=N/Nc2nnnn2-c2cccc3ccccc23)c1 returned Chronic BCR inh 5%, RORg inh 3.2µM*, VP16 counter 6.3µM*, Giardia kill -11, MCF10A rereplic 4.1µM* and SW480 rerep 14%.
For C/C(=N\NC(=O)COc1ccc(C(C)(C)C)cc1)c1ccc(N2CCOCC2)cc1 the results were Chronic BCR inh inconclusive, RORg inh inconclusive, VP16 counter inconclusive, Giardia kill -2, MCF10A rereplic 9.2µM* and SW480 rerep -81%.
`O=[N+]([O-])c1ccc(/C=N/Nc2ccccn2)cc1` gave Chronic BCR inh inconclusive, RORg inh 4%, VP16 counter -9%, Giardia kill -17, MCF10A rereplic -8% and SW480 rerep 1%.
For COc1cc(OC)c(OC)cc1/C=N/Nc1nc2ccccc2[nH]1 the results were Chronic BCR inh 0%, RORg inh -30%, VP16 counter -2%, Giardia kill 6, MCF10A rereplic inconclusive and SW480 rerep -7%.
Screening Nc1nc(SCC(=O)N2CCCCCC2)[nH]c(=O)c1NC(=O)c1ccco1 returned Chronic BCR inh 0%, RORg inh -2%, VP16 counter -7%, Giardia kill -8, MCF10A rereplic 9% and SW480 rerep -14%.
For Cc1cc(C)n(-c2nc3ccccc3c(=O)n2OCC(=O)OCc2ccccc2)n1 the results were Chronic BCR inh inconclusive, RORg inh 0.56µM*, VP16 counter 2.5µM*, Giardia kill -16, MCF10A rereplic 8% and SW480 rerep inconclusive.
`Nc1c(N(CCCO)C(=O)C2CCCCC2)c(=O)[nH]c(=O)n1Cc1ccccc1` gave Chronic BCR inh 6%, Giardia kill -3, MCF10A rereplic -2% and SW480 rerep 2%.
CC(C)(c1ccccc1)c1ccc(OCC(O)CN2CCCC2)cc1 (configuration not stated) was read as Chronic BCR inh -9%, RORg inh inconclusive, VP16 counter -7%, Giardia kill 2, MCF10A rereplic inconclusive and SW480 rerep 16µM*.
Screening O=C(/C=C/c1ccc(NC(=O)c2ccccc2-c2ccccc2C(=O)O)cc1)c1ccccc1 returned Chronic BCR inh inconclusive, RORg inh 11µM*, VP16 counter inconclusive, Giardia kill -3, MCF10A rereplic inconclusive and SW480 rerep 11%.
